Experimental data reported in the supplement of paper PMC10849652.
Of roughly 7,900 targets only a part is listed; those with a hit were picked by preference. About 0.6% of all pairs of compound and target were hits.

Key:
Assay in all cases: log2 fold change, soluble protein after heating vs DMSO (PISA); higher = thermal stabilisation; K562 cells, 10 uM, 30 min; active = over 0.2 and 3.5 SD of the protein, either way, in both replicates (recomputed)
YWHAB = YWHAB (UniProt P31946)
Method in brief: (§1)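 K562 cells at 2×10^6 cells/mL were given 10 μM compound for 30 min. Aliquots then went through 3 min of heating across 48°C-58°C, were pooled, and were extracted in PBS with 0.5% NP-40 at 4°C, and the supernatant after 21,000xg for 90 min was quantified by TMTpro 16plex LC-MS/MS with channel sums equalised. Thermal stability relative to control samples, from duplicates, is given as log2 fold change.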

YWHAQ = YWHAQ (UniProt P27348)
Method in brief: as §1

YWHAZ [1] = target: YWHAZ (UniProt E7ESK7)
Method in brief: as §1

YWHAZ [2] = target: YWHAZ (UniProt P63104)
Method in brief: as §1

YY1 = YY1 (UniProt P25490)
Method in brief: as §1

ZADH2 = ZADH2 (UniProt Q8N4Q0)
Method in brief: as §1

ZBTB21 = ZBTB21 (UniProt Q9ULJ3)
Method in brief: as §1

ZBTB43 = ZBTB43 (UniProt O43298)
ZBTB43, sequence (O43298 whole entry, looked up): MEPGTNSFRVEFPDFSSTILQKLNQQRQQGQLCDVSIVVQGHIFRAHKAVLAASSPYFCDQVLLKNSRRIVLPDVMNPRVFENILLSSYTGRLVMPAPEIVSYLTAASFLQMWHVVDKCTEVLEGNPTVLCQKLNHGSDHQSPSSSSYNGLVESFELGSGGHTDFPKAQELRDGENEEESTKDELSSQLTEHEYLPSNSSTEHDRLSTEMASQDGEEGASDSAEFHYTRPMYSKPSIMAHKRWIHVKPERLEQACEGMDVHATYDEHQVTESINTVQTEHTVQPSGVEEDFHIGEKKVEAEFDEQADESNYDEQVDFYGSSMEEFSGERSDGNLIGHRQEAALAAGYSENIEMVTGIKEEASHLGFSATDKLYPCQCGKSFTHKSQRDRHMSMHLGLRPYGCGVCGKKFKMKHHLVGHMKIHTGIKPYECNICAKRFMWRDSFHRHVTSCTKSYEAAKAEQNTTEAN
Method in brief: as §1

ZC3H18 = ZC3H18 (UniProt Q86VM9)
ZC3H18, sequence (Q86VM9 whole entry, looked up): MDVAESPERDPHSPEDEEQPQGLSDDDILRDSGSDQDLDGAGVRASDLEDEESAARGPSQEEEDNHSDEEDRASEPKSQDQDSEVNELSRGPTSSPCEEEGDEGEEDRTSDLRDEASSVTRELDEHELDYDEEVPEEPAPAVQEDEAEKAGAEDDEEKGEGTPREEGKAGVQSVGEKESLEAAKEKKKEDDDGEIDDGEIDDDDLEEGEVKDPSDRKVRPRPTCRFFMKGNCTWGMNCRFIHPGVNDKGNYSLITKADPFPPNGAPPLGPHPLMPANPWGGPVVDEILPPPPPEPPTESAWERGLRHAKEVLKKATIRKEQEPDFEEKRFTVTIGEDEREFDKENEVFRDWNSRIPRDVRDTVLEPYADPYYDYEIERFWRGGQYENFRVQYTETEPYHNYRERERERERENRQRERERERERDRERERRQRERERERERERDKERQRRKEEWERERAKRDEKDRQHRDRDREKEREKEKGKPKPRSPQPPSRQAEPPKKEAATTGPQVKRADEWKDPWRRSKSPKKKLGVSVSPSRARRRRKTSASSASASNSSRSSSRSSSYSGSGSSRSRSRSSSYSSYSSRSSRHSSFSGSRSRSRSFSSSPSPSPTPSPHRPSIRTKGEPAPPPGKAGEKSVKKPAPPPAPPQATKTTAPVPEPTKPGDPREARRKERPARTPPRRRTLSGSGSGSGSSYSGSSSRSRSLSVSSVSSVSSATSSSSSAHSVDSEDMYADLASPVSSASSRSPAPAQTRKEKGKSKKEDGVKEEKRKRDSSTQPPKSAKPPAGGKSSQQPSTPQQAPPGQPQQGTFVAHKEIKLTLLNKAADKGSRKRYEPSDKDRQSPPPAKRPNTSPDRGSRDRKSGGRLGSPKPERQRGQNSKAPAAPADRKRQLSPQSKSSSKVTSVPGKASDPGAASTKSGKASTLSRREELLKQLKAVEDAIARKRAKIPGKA
Method in brief: as §1

ZC3H8 = ZC3H8 (UniProt Q8N5P1)
Method in brief: as §1

ZC3HC1 = ZC3HC1 (UniProt Q86WB0)
ZC3HC1, sequence (Q86WB0 whole entry, looked up): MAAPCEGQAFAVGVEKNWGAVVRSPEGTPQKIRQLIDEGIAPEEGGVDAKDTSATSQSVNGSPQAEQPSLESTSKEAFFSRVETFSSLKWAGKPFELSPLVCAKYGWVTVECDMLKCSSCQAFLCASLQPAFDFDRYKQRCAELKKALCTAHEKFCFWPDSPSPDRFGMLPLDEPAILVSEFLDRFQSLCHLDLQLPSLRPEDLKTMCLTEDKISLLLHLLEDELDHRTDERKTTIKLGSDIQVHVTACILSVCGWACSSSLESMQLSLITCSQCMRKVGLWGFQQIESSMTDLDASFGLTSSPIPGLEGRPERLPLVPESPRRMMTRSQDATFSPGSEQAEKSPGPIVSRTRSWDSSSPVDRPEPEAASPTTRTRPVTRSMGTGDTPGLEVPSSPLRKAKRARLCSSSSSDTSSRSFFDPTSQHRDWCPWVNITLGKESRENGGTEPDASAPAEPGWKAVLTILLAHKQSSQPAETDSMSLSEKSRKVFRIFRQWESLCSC
Method in brief: as §1

ZCCHC9 = ZCCHC9 (UniProt Q8N567)
ZCCHC9, sequence (Q8N567 whole entry, looked up): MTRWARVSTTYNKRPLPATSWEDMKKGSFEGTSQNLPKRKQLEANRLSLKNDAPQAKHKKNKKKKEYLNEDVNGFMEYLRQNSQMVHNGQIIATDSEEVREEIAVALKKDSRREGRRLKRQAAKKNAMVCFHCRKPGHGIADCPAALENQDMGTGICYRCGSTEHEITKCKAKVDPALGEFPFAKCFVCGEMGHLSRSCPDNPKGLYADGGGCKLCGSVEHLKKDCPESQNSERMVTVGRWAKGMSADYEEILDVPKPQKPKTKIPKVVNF
Method in brief: as §1

ZDHHC17 = ZDHHC17 (UniProt Q8IUH5)
ZDHHC17, sequence (Q8IUH5 whole entry, looked up): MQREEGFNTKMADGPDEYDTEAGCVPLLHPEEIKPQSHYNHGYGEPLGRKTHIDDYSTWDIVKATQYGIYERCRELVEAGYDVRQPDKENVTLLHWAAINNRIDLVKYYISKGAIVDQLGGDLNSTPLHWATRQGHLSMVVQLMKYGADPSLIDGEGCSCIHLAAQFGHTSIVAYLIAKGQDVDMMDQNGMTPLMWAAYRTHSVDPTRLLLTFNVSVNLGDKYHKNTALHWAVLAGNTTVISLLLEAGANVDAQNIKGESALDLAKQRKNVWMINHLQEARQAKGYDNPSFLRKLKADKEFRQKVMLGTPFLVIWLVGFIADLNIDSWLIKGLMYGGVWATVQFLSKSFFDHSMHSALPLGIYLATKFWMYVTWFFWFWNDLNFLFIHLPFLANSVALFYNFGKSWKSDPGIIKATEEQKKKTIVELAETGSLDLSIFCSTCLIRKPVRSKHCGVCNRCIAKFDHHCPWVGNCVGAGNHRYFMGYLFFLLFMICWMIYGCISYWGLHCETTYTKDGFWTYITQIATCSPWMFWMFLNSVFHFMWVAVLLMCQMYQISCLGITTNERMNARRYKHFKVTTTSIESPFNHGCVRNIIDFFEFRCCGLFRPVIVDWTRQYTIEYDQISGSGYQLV
Method in brief: as §1

ZDHHC20 = ZDHHC20 (UniProt Q5W0Z9)
ZDHHC20, sequence (Q5W0Z9 whole entry, looked up): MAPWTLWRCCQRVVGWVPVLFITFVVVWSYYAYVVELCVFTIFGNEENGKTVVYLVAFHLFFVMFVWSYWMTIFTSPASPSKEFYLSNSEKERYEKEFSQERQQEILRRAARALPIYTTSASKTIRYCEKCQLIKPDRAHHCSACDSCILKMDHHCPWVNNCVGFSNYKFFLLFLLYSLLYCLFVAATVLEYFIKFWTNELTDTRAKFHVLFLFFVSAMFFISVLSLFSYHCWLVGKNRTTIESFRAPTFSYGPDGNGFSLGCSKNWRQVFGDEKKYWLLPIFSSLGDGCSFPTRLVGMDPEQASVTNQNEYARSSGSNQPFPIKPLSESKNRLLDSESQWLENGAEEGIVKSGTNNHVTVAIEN
Method in brief: as §1

ZDHHC5 = ZDHHC5 (UniProt Q9C0B5)
ZDHHC5, sequence (Q9C0B5 whole entry, looked up): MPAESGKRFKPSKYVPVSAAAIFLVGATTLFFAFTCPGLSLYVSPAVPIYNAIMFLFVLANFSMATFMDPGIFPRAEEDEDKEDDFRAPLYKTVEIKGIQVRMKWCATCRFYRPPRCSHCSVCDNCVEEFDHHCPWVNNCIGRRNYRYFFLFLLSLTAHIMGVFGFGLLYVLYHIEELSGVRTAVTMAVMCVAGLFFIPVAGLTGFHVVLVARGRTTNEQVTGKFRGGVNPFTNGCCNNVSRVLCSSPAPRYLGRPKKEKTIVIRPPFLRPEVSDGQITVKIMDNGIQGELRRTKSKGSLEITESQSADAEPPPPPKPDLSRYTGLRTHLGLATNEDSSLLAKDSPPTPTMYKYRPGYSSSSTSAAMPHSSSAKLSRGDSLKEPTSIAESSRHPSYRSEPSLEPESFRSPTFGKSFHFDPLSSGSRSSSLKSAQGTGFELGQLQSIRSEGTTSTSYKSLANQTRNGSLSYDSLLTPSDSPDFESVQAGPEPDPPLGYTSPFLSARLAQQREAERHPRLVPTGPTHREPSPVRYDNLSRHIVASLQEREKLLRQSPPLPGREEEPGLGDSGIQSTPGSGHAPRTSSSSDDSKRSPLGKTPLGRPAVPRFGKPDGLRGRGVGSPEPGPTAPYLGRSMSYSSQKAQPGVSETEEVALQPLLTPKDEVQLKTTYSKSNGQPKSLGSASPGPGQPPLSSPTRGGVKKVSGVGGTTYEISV
Method in brief: as §1

ZDHHC7 isoform 2 = ZDHHC7 isoform 2 (UniProt Q9NXF8)
ZDHHC7 isoform 2, sequence (Q9NXF8 whole entry, looked up, canonical isoform): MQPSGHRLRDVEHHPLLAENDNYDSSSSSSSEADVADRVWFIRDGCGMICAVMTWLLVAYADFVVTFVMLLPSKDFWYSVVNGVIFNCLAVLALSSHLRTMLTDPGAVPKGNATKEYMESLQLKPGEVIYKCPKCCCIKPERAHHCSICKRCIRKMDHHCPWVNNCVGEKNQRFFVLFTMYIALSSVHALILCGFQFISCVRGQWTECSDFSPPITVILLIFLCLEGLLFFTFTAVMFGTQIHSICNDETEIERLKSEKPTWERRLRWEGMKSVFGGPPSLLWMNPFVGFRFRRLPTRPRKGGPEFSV
Method in brief: as §1

ZBTB17 isoform 2 = ZBTB17 isoform 2 (UniProt Q13105)
Method in brief: as §1

ZDHHC8 isoform 3 = ZDHHC8 isoform 3 (UniProt Q9ULC8)
Method in brief: as §1

ZDHHC6 = ZDHHC6 (UniProt Q9H6R6)
ZDHHC6, sequence (Q9H6R6 whole entry, looked up): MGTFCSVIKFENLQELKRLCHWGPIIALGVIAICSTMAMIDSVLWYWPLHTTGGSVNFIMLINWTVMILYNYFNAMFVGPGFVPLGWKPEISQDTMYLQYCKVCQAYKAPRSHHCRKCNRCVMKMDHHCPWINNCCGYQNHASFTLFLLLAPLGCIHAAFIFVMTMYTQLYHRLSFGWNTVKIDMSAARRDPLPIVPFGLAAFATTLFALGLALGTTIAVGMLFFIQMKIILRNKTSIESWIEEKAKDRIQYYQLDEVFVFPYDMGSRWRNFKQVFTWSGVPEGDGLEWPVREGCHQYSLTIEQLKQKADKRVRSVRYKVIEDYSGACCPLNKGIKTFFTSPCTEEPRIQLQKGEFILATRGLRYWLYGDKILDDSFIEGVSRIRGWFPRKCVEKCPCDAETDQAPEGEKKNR
Method in brief: as §1

Measured: log2 fold change

YWHAB, sequence (P31946 whole entry, looked up): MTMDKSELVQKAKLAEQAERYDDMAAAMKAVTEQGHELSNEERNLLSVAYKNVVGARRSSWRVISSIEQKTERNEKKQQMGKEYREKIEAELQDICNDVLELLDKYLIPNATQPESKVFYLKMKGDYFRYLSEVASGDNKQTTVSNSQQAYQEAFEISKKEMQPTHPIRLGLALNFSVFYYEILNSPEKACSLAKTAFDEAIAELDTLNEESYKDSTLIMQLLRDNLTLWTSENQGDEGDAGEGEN

Oc1cc(-c2nc(-c3ccccc3)[nH]c2-c2ccncc2)ccc1Cl
inactive: YWHAB -0.02 | YWHAQ 0.284 | YWHAZ [1] -0.068 | YWHAZ [2] 0.096 | YY1 -0.053 | ZADH2 0.121 | ZBTB21 -0.067 | ZBTB43 -0.064 | ZC3H18 0.015 | ZC3H8 -0.076 | ZC3HC1 0.024 | ZCCHC9 -0.271 | ZDHHC17 0.002 | ZDHHC20 -0.232 | ZDHHC5 0.01 | ZDHHC7 isoform 2 0.026

CN1CC[C@H](c2c(O)cc(O)c3c(=O)cc(-c4ccccc4Cl)oc23)[C@H](O)C1 [alvocidib]
inactive: YWHAB -0.06 | YWHAQ -0.192 | YWHAZ [1] -0.003 | YWHAZ [2] -0.056 | YY1 -0.099 | ZADH2 -0.05 | ZBTB21 -0.067 | ZBTB43 0.008 | ZC3H18 -0.217 | ZC3H8 0.189 | ZC3HC1 -0.318 | ZCCHC9 0.321 | ZDHHC17 -0.027 | ZDHHC20 -0.016 | ZDHHC5 -0.038 | ZDHHC7 isoform 2 0.077

O=C(O)c1ccc2c(c1)nc(Nc1cccc(Cl)c1)c1ccncc12 [silmitasertib]
inactive: YWHAB -0.014 | YWHAQ 0 | YWHAZ [1] -0.065 | YWHAZ [2] -0.078 | YY1 0.057 | ZADH2 0.053 | ZBTB17 isoform 2 0.023 | ZBTB21 0.104 | ZC3H18 0.135 | ZC3H8 0.035 | ZC3HC1 0.06 | ZCCHC9 0.095 | ZDHHC17 0.025 | ZDHHC20 0.08 | ZDHHC5 0.101

Cc1ccc(NC(=O)c2ccc(CN3CC[C@H](N(C)C)C3)c(C(F)(F)F)c2)cc1Nc1nccc(-c2cncnc2)n1 [bafetinib]
inactive: YWHAB -0.008 | YWHAQ -0.035 | YWHAZ [1] -0.131 | YWHAZ [2] -0.022 | YY1 -0.044 | ZADH2 -0.08 | ZBTB17 isoform 2 0.07 | ZBTB21 0.194 | ZBTB43 -0.006 | ZC3H18 0.033 | ZC3H8 0.052 | ZC3HC1 0.018 | ZCCHC9 0.144 | ZDHHC17 -0.007 | ZDHHC20 0.104 | ZDHHC5 0 | ZDHHC8 isoform 3 -0.03

C=CC(=O)N1CCC[C@@H](n2nc(-c3ccc(Oc4ccccc4)cc3)c3c(N)ncnc32)C1 [ibrutinib]
inactive: YWHAB -0.013 | YWHAQ 0.002 | YWHAZ [1] -0.167 | YWHAZ [2] 0.019 | YY1 -0.032 | ZADH2 0.125 | ZBTB17 isoform 2 -0.05 | ZBTB21 -0.174 | ZBTB43 0.064 | ZC3H18 0.002 | ZC3H8 0.03 | ZC3HC1 -0.041 | ZCCHC9 0.06 | ZDHHC17 -0.029 | ZDHHC20 -0.004 | ZDHHC5 0.02 | ZDHHC8 isoform 3 0.043

NC1(c2ccc(-c3nc4ccn5c(=O)[nH]nc5c4cc3-c3ccccc3)cc2)CCC1
inactive: YWHAB -0.056 | YWHAQ 0.007 | YWHAZ [1] -0.206 | YWHAZ [2] 0.066 | YY1 0.011 | ZADH2 0.106 | ZBTB17 isoform 2 -0.143 | ZBTB21 0.047 | ZC3H18 0.032 | ZC3H8 0.181 | ZC3HC1 -0.091 | ZCCHC9 0.218 | ZDHHC17 -0.06 | ZDHHC20 -0.027 | ZDHHC5 -0.027

CC(C)(O)CC(=O)NCCn1ccc2ncnc(Nc3ccc(Oc4cccc(C(F)(F)F)c4)c(Cl)c3)c21
inactive: YWHAB -0.013 | YWHAQ -0.084 | YWHAZ [1] 0.021 | YWHAZ [2] 0.027 | YY1 -0.026 | ZBTB21 0.101 | ZBTB43 0.175 | ZC3H18 0.034 | ZC3H8 0.064 | ZC3HC1 -0.179 | ZCCHC9 0.166 | ZDHHC17 0.062 | ZDHHC20 -0.082 | ZDHHC5 0.033 | ZDHHC7 isoform 2 -0.026
active: ZADH2 -0.323 | ZDHHC6 -0.932 | ZDHHC8 isoform 3 0.486

CCCc1cc(C)[nH]c(=O)c1CNC(=O)c1cc(-c2ccnc(N3CCN(C)CC3)c2)cc2c1cnn2C(C)C
inactive: YWHAB -0.031 | YWHAQ 0.241 | YWHAZ [1] -0.393 | YWHAZ [2] 0.056 | YY1 -0.006 | ZADH2 0.004 | ZBTB17 isoform 2 -0.158 | ZBTB21 -0.008 | ZC3H18 -0.011 | ZC3H8 -0.027 | ZC3HC1 0.029 | ZCCHC9 0.057 | ZDHHC17 -0.061 | ZDHHC20 -0.079 | ZDHHC5 0.095

Cc1ccc(C(=O)N(CCCN)[C@@H](c2nc3cc(Cl)ccc3c(=O)n2Cc2ccccc2)C(C)C)cc1 [ispinesib]
inactive: YWHAB 0.053 | YWHAQ 0.241 | YWHAZ [1] -0.11 | YWHAZ [2] 0.149 | YY1 -0.147 | ZADH2 -0.107 | ZBTB21 -0.09 | ZBTB43 0.164 | ZC3H18 0.039 | ZC3H8 -0.016 | ZC3HC1 -0.027 | ZCCHC9 -0.353 | ZDHHC17 0.023 | ZDHHC20 -0.076 | ZDHHC5 -0.035 | ZDHHC7 isoform 2 0.126

CCCCN(Cc1ccc(C(=O)NO)cc1)C(=O)Nc1ccccc1 [Nexturastat A]
inactive: YWHAB -0.048 | YWHAQ -0.063 | YWHAZ [1] 0.34 | YWHAZ [2] -0.051 | YY1 0.069 | ZADH2 0.005 | ZBTB21 0.106 | ZBTB43 -0.203 | ZC3H18 0.11 | ZC3H8 0.106 | ZC3HC1 -0.106 | ZCCHC9 0.311 | ZDHHC17 -0.086 | ZDHHC20 -0.149 | ZDHHC5 -0.001 | ZDHHC6 -0.06 | ZDHHC7 isoform 2 0.052 | ZDHHC8 isoform 3 -0.151

CN1CCc2c(c3ccccc3n2Cc2ccc(C(=O)NO)cc2)C1 [Tubastatin A]
inactive: YWHAB -0.014 | YWHAQ -0.026 | YWHAZ [1] 0.102 | YWHAZ [2] -0.004 | YY1 -0.011 | ZADH2 -0.007 | ZBTB17 isoform 2 0.049 | ZBTB21 -0.132 | ZBTB43 -0.018 | ZC3H18 0.129 | ZC3H8 -0.034 | ZC3HC1 0.07 | ZCCHC9 0.103 | ZDHHC17 -0.012 | ZDHHC20 0.02 | ZDHHC5 0.051 | ZDHHC7 isoform 2 -0.003 | ZDHHC8 isoform 3 0.058

O=C1NC(=O)/C(=C\c2ccc3nccnc3c2)S1
inactive: YWHAB 0.023 | YWHAQ 0.003 | YWHAZ [1] -0.01 | YWHAZ [2] -0.012 | YY1 0.004 | ZADH2 -0.05 | ZBTB17 isoform 2 0.171 | ZBTB21 0.156 | ZBTB43 -0.054 | ZC3H18 0.035 | ZC3H8 0.044 | ZC3HC1 0.021 | ZCCHC9 -0.015 | ZDHHC17 0.11 | ZDHHC20 0.095 | ZDHHC5 0.007 | ZDHHC8 isoform 3 -0.002

Fc1ccc(Cl)cc1-c1nc(Nc2ccncc2)c2nccnc2n1
inactive: YWHAB 0.048 | YWHAQ 0.146 | YWHAZ [1] 0.099 | YWHAZ [2] 0.081 | YY1 0.073 | ZADH2 -0.011 | ZBTB21 -0.022 | ZBTB43 -0.194 | ZC3H18 -0.134 | ZC3H8 -0.275 | ZC3HC1 0.128 | ZCCHC9 -0.378 | ZDHHC17 -0.006 | ZDHHC20 0.152 | ZDHHC5 -0.002 | ZDHHC6 -0.083 | ZDHHC7 isoform 2 0.093 | ZDHHC8 isoform 3 0.028

CC(=O)c1cnc2ccc(-c3cc(Cl)c(O)c(Cl)c3)nc2c1N[C@H]1CC[C@H](CN(C)C)CC1
inactive: YWHAB -0.019 | YWHAQ 0.118 | YWHAZ [1] -0.081 | YWHAZ [2] 0.06 | YY1 -0.084 | ZADH2 -0.131 | ZBTB43 0.008 | ZC3H18 -0.155 | ZC3H8 0.006 | ZC3HC1 -0.165 | ZCCHC9 0.143 | ZDHHC17 -0.007 | ZDHHC20 0.026 | ZDHHC5 -0.049 | ZDHHC7 isoform 2 -0.017
active: ZBTB21 -0.42

C/C(=N\NC(=O)c1cccc(S(=O)(=O)N2CCOCC2)c1)c1cc(Cl)ccc1O
active: ZADH2 0.372
inactive: YWHAB 0.005 | YWHAQ 0.204 | YWHAZ [1] -0.037 | YWHAZ [2] 0.061 | YY1 0.072 | ZBTB21 0.068 | ZBTB43 0.02 | ZC3H18 0.01 | ZC3H8 -0.128 | ZC3HC1 0.199 | ZCCHC9 -0.224 | ZDHHC17 -0.004 | ZDHHC20 -0.048 | ZDHHC5 0.003 | ZDHHC7 isoform 2 0.057

CCN(CCCOc1ccc2c(Nc3cc(CC(=O)Nc4cccc(F)c4)[nH]n3)ncnc2c1)CCOP(=O)(O)O [barasertib]
inactive: YWHAB 0.003 | YWHAQ 0.006 | YWHAZ [1] 0.114 | YWHAZ [2] -0.002 | YY1 -0.01 | ZADH2 0.049 | ZBTB17 isoform 2 -0.048 | ZBTB21 -0.043 | ZBTB43 -0.105 | ZC3H18 -0.05 | ZC3H8 -0.075 | ZC3HC1 0.108 | ZCCHC9 -0.094 | ZDHHC17 0.067 | ZDHHC20 0.022 | ZDHHC5 -0.001 | ZDHHC8 isoform 3 0.028

Cc1cc(Nc2cc(N3CCN(C)CC3)nc(Sc3ccc(NC(=O)C4CC4)cc3)n2)n[nH]1 [tozasertib]
inactive: YWHAB 0.019 | YWHAQ 0.046 | YWHAZ [1] 0.176 | YWHAZ [2] 0.045 | YY1 0.099 | ZADH2 0.014 | ZBTB17 isoform 2 0.299 | ZBTB21 -0.219 | ZBTB43 0.063 | ZC3H18 0.061 | ZC3H8 0.058 | ZC3HC1 0.047 | ZCCHC9 0.04 | ZDHHC17 -0.02 | ZDHHC20 0.006 | ZDHHC5 -0.057 | ZDHHC7 isoform 2 -0.04 | ZDHHC8 isoform 3 -0.041
